Test results published in PubChem BioAssay AID1490 (National Center for Advancing Translational Sciences (NCATS), 2009).
Several values for one entry are separate records, joined by “and”; a condition that tells them apart may be missing. Equal values may be shown once. Out of some 310,000 compounds screened, about 11,000 (3.5%) were called active. Inconclusive results (about 4%) are left out. What follows is part of a selection rich in actives, with near analogues and random picks from the rest. Unmarked numbers belong to inactive results. The call rests on the fitted dose curve; in most records, active means well fitted inhibition curve with a large enough effect; inconclusive means small, poorly fitted or top-dose-only effect, or another doubt; inactive means no such curve, though single readings can be large or run the other way.

Each compound was assayed against 4'-phosphopantetheinyl transferase ffp (Bacillus subtilis) (UniProt Q9F4F7) (assay: qHTS Assay for Inhibitors of Bacillus subtilis Sfp phosphopantetheinyl transferase (PPTase)). Details: Biochemical Sfp PPTase activity.
Outline: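 Step 1, compound plus 15 nM Sfp-PPTase, 15 min, room temperature. Step 2, add rhodamine-CoA (5 uM) and BHQ-2-YbbR (12.5 uM). Step 3, read 525/598 nm fluorescence at 0 and 30 min.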
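Further: the enzyme is Sfp with the accession as filed and its product quenches rhodamine fluorescence.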
Potency means the concentration at half of the fitted maximal effect.
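Wherever largest response in the series, negative = inhibition is given: 0% = enzyme reaction without inhibitor and -100% = no enzyme wells.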

| SMILES | largest response in the series, negative = inhibition | Potency |
| --- | --- | --- |
| CSc1cc(C)[nH]c(=O)n1 | 7.92% | – |
| O=c1cc(CO)oc(C(Nc2cccc(C(F)(F)F)c2)c2ccccn2)c1O (configuration not stated) | – | 7.94 µM (active) |
| CC1=C(C)CC2C(=O)N(c3cccc4ccccc34)C(=O)C2C1 (configuration not stated) | – | 39.8 µM (active) |
| COC(=O)c1cnn2c(C(F)(F)F)cc(-c3ccco3)nc12 | -3.33% | – |
| O=C(NCc1ccco1)/C(=C/c1ccco1)NC(=O)c1ccccc1 | -7.6% | – |
| CCOC(=O)N1CCC(N2Cc3cccc(C(=O)Nc4ccc(S(=O)(=O)N(CC)CC)cc4)c3C2=O)CC1 | -1.4% | – |
| O=C(O)c1c(NC(=O)N2CCCC2)sc2c1CCCC2 | -9.57% | – |
| CC(C)Cn1cnc2c1c(=O)n(CC(=O)NN)c(=O)n2Cc1ccccc1 | 10.8% | – |
| CCOC(=O)c1sc(NC(=O)CSc2ncccn2)c(C#N)c1C | 15.3% | – |
| CCOC(=O)C1=C(CN2CCc3ccccc32)NC(=O)NC1c1ccc(Cl)cc1 (configuration not stated) | -11.6% | – |
| Cn1sc(=O)c2cc(S(=O)(=O)NC3CC3)ccc21 | – | 11.2 µM (active) |
| C=C(C(C)=O)C(O)c1ccc([N+](=O)[O-])cc1 (configuration not stated) | -25.7% | – |
| O=C(Cn1nc(C(=O)O)c2ccccc2c1=O)Nc1ccc(F)cc1 | 1.99% | – |
| Cc1cc(C)nc(N/N=C/c2ccc([N+](=O)[O-])o2)n1 | – | 79.4 µM (active) |
| COCOc1cc(OC)ccc1C(=O)/C=C/c1ccc([N+](=O)[O-])cc1 | 0.0276% | – |
| COc1ccc(CNS(=O)(=O)c2cc(-c3cc(C)no3)ccc2C(C)C)cc1 | 7.48% | – |
| O=C(NCc1ccc(F)cc1)C1CCN(C(=O)Nc2ccc(F)cc2)CC1 | 9.57% | – |
| CCOc1ccc(N2C(=O)CN(c3cccc4ccccc34)C2=S)cc1 | 11.1% | – |
| COc1ccc(OC)c([C@H](O)CNC(=O)CN)c1 | 4.71% | – |
| COc1ccc(/C=C/c2noc(-c3ccccc3OC(C)=O)n2)cc1 | -16% | – |
| C[C@]12CC[C@@H]3c4ccc(O)cc4C[C@@H](CCCCCCCCCS(=O)CCCC(F)(F)C(F)(F)F)C3[C@@H]1CC[C@@H]2O (some centres not stated) | -0.311% | – |
| COC(=O)C(C(=O)OC)C1c2ccccc2C=C(C2CC2)N1C(=O)OC (configuration not stated) | 22.5% and 27.4% | – |
| COC(=O)c1cc(NC(=O)c2cccnc2)ccc1N1CCOCC1 | 9.31% | – |

| SMILES | largest response in the series, negative = inhibition | Potency |
| --- | --- | --- |
| N#Cc1c(N2CCCCC2)nc(N)c2c(N)nc(SCC(=O)O)cc12 | – | 8.91 µM (active) |
| Cc1nn(-c2ccccc2)c2c1c(C)c(CCC(=O)NCC1CCCO1)c(=O)n2C (configuration not stated) | 20.2% | – |
| O=C(N/N=C/c1cc(Cl)cc([N+](=O)[O-])c1O)C(O)(c1ccccc1)c1ccccc1 | -0.479% | – |
| CCOC(=O)C1(Cc2ccccc2C)CCCN(C(=O)CN2C(=O)CSC2=O)C1 (configuration not stated) | 3.9% | – |
| Cc1nnc(NC(=O)/C=C/c2ccco2)s1 | – | 11.2 µM (active) |
| CCN(CC)CCN1C(=O)C(=O)/C(=C(/O)c2ccc(OC)c(OC)c2)C1c1ccccn1 (configuration not stated) | – | 56.2 µM (active) |
| Cc1cc(C)c2nc(-c3ccco3)cc(C(=O)O)c2c1 | – | 20 µM (active) |
| CC(=O)N1CSCC1C(=O)O (configuration not stated) | – | 20 µM (active) |
| Cc1noc(C)c1CCC(=O)N1CCCC(CO)(Cc2ccccc2)C1 (configuration not stated) | -6.98% | – |
| CC(C)(C)C1C/C(=C/c2ccco2)C(=O)/C(=C/c2ccco2)C1 (configuration not stated) | – | 20 µM (active) |
| O=C(c1cccc(C(=O)N2CCN(c3ccc(F)cc3)CC2)c1)N1CCN(c2ccc(F)cc2)CC1 | -15.2% | – |
| CCOC(CNC(=O)C1CCN(S(=O)(=O)c2ccc3nc4c(c(C(=O)O)c3c2)CC(C)CC4)CC1)OCC (configuration not stated) | 9.57% | – |
| S=C(NCCc1ccccc1)Nc1ccccc1 | -0.65% | – |
| N#Cc1cccc(-c2ccc3ncnc(NCc4cccs4)c3c2)c1 | -14.8% | – |
| CCCOC1CCCN(C(=O)c2cc(COc3cncc(Cl)c3)on2)C1 (configuration not stated) | -1.29% | – |
| CSc1nc(C)cc(SC(C(C)=O)C(=O)Nc2ccccc2)n1 (configuration not stated) | – | 50.1 µM (active) |
| CCOCCCNc1nc(-c2ccccc2)nc2ccccc12 | 14.7% | – |
| CNc1nc(-c2ccccc2)cc(-c2ccccc2)n1 | -1.57% | – |
| c1ccc2nc(C3=NCCN3)cnc2c1 | 2.82% | – |
| COC(=O)c1c(NC(=O)c2cccs2)sc2c1CCCC2 | 6.07% | – |
| Cc1cccc([C@@H]2[C@@H]3C(=O)N(Cc4ccccc4)C(=O)[C@@H]3[C@]3(C)C(=O)N(c4ccc(Br)cc4)C(=O)N23)c1 | 0.791% | – |
| COC(=O)c1c(NC(=O)C(=O)N2CCCCC2)sc2c1CC(C)(C)OC2 | -1.3% | – |
| CCn1c(SCc2cccc(C(=O)O)c2)nnc1-c1ccc(Cl)cc1 | 1.11% | – |

| SMILES | largest response in the series, negative = inhibition | Potency |
| --- | --- | --- |
| Cc1cc(C)c([N+](=O)[O-])cc1-c1ccc(/C=N/NC(=O)c2nonc2N)o1 | -8.88% | – |
| O=C(N/N=C\c1cc(Br)c(Br)o1)C1COc2ccccc2O1 (configuration not stated) | – | 39.8 µM (active) |
| CN(CCNC(=O)c1cc2c(-c3ccccc3F)nn(C)c2s1)C1CCCCC1 | 5.98% | – |
| CC(=O)c1cccc(NC(=O)COc2ccc(S(=O)(=O)N3CCOCC3)cc2)c1 | 14.4% | – |
| CCN(CC(=O)Nc1ccc(C)c(S(=O)(=O)N(C)C)c1)Cc1ccccc1 | -18.4% | – |
| COc1ccccc1Oc1ccc(N2CC(C(=O)OCC(=O)c3ccc(F)cc3)CC2=O)cc1 (configuration not stated) | -1.84% | – |
| O=C(CC1C(=O)NCCN1C(=O)c1ccc([N+](=O)[O-])cc1)Nc1cccc(Cl)c1 (configuration not stated) | 5.33% | – |
| CCCCn1c(SCC(=O)NCC2CCCO2)nc2ccc(N3CCOCC3)cc2c1=O (configuration not stated) | – | 39.8 µM (active) |
| Cc1cc(NCc2cccnc2)no1 | 1.54% | – |
| O=C(c1cccc(F)c1)N1CCN(c2ccc([N+](=O)[O-])c3cccnc23)CC1 | 1.54% | – |
| Oc1ccc(-c2[nH]ncc2-c2nc3ccccc3s2)c(O)c1 | 2.93% | – |
| COCCn1c(N)c(NCc2ccccc2)c(=O)[nH]c1=O | -5.84% | – |
| O=C(Cc1cccs1)Nc1cccc(-c2nc3ccccc3[nH]2)c1 | 9.29% | – |
| CCOc1ccc2nc(Nc3nc4ccc(NC(C)=O)cc4s3)sc2c1 | -21.4% | – |
| COC(=O)c1cc(S(=O)(=O)N2CCN(c3cc(C)ccc3C)CC2)c[nH]1 | 24.2% | – |
| CCOC(=O)c1csc(NC(=O)Nc2cccc(OC)c2)n1 | 7.72% | – |
| COc1ccc(N2CCN(Cc3ccc(Br)s3)CC2)cc1 | – | 39.8 µM (active) |
| Cc1ccc(CN2CCN(Cc3cn(C)nc3-c3ccccc3)CC2CCO)o1 (configuration not stated) | 8.78% | – |
| CCc1nonc1NC(=O)c1oc2ccc(Cl)cc2c1C | -4.03% | – |
| O=C(c1cccc([N+](=O)[O-])c1)N1CCN(C(=O)c2ccco2)CC1 | 3.81% | – |
| COc1ccccc1N1CCN(CC(=O)NC(=O)NCc2ccco2)CC1 | 7.58% | – |
| O=S(=O)(Nc1ccc2cn[nH]c2c1)c1ccccc1 | 14.6% | – |
| COc1ccc(N2CCN(C(=S)Nc3ccc(S(N)(=O)=O)cc3)CC2)cc1 | – | 11.2 µM (active) |

| SMILES | largest response in the series, negative = inhibition | Potency |
| --- | --- | --- |
| O=C(NC1CCCC1)c1cc(-c2ccccc2)on1 | 11.2% | – |
| COc1ccc(C)cc1NC(=O)NCCCCc1ccccc1 | -4.5% | – |
| COc1cc2c(cc1OC)CC(=O)N(CCCN(C)C[C@H]1Cc3cc(OC)c(OC)cc31)CC2 | 9.18% | – |
| Cc1nc2ccc(S(=O)(=O)N(C)CC(=O)NC(C)c3ccccc3)cc2s1 (configuration not stated) | 10.4% | – |
| O=C(Nc1cccc([N+](=O)[O-])c1)Nc1ccc(Cl)cn1 | 13.8% | – |
| CCC(C)NC(=O)C1c2ccccc2C(=O)N1Cc1ccccc1 (configuration not stated) | 0.907% | – |
| Cc1ccc(NC(=O)Nc2cccnc2)cc1 | 2.48% | – |
| Cc1nonc1NC(=O)c1oc2ccccc2c1C | -2.27% | – |
| C=CCOc1ccc(/C=C/C(=O)OCC(=O)NC2CCCCCC2)cc1 | 16.7% | – |
| C[n+]1ccc(/C=C/c2c[nH]c3ccccc23)cc1 | – | 56.2 µM (active) |
| COc1cc(Cl)ccc1OCc1cc(C(=O)N2CC[C@@H]3CCCC[C@H]3C2)no1 | -14.4% | – |
| CCOC(=O)C1=C(CN2CCCCCC2)NC(=O)NC1c1cccc([N+](=O)[O-])c1 (configuration not stated) | – | 89.1 µM (active) |
| CCCn1c(SCC(N)=O)nnc1C(C)C | 10.5% | – |
| COc1cccc(C2CC(c3cccs3)=NN2C(=O)CSC2=NCCS2)c1OC (configuration not stated) | -16% | – |
| COc1ccc(-c2nc(SCC(=O)N3CCOCC3)n[nH]2)cc1 | 18.2% | – |
| CCOC(=O)C1=C(CN2CCc3ccccc32)NC(=O)NC1c1cccc([N+](=O)[O-])c1 (configuration not stated) | 3.8% | – |
| Cc1oc2c(F)c(F)c(F)c(F)c2c1S(=O)(=O)Nc1cccc(C(F)(F)F)c1 | 11.3% | – |
| O=c1cc(CO)oc(C(Nc2cccc([N+](=O)[O-])c2)c2ccccn2)c1O (configuration not stated) | – | 20 µM (active) |
| COc1ccc(/C(C)=N\NC(=O)c2ccc(-c3ccccc3)cc2)c(F)c1 | 12.8% | – |
| Cc1cccc(C2=N/C(=C/c3cccs3)C(=O)O2)c1 | -1.85% | – |
| COc1cccc(OC)c1C(=O)Nc1ccc2c(c1)n(C)c(=O)n2C | 6.56% | – |
| O=C(Nc1ccc2nccnc2c1)c1ccco1 | 15.4% | – |
| Cc1ccc(C2SCC(=O)N2c2ccccc2)cc1 (configuration not stated) | -9.8% | – |
